High-throughput results deposited in PubChem by National Center for Advancing Translational Sciences (NCATS).
ClpP mod: qHTS Assay for Activators of ClpP. ATP-dependent Clp protease proteolytic subunit (Bacillus subtilis (strain 168)), P80244. AID 651965, 2013. 340,000 compounds, 1.9% hits. Potency, µM (highest dose often 57.5 µM). purified B. subtilis ClpP, FRET peptide cleavage, 20 min; active means well fitted falling curve with a large enough effect; inconclusive means small, poorly fitted or top-dose-only effect; inactive means no such curve, though single readings can be large or run the other way; further: the source files actives as falling curves though it sought activators and does not explain the sign; nearly all actives have a fitted effect of over 65% in size
Target sequence (P80244 whole entry, looked up): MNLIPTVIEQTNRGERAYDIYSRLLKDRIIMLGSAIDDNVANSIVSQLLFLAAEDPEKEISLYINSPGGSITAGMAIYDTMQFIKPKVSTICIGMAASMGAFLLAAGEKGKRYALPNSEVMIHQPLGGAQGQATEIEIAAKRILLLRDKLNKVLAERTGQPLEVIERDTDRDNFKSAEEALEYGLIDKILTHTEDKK
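Buffer: 100 mM Tris/HCl pH8, 100 mM KCl, 0.05% low protease BSA, 2.5% glycerol, 0.01% Tween-20. ClpP 10 microg/mL final; 20 min RT; delta FRET normalized to ADEP and DMSO controls.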
DT40 TDP1 CPT: growth inhibition of DT40 Tdp1-/-;hTDP1 cells with camptothecin (screen for TDP1 inhibitors); AID 686979; 420,000 compounds, 12% hits; Potency, µM (series often up to 46.2 µM), most hits filed as inhibitors; chicken DT40 Tdp1-/-;hTDP1 cells + 20 nM CPT, ATP luminescence, 48 h; further: nearly all actives have a fitted effect of over 55% in size
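Chicken DT40 Tdp1-/- cells stably complemented with human TDP1 were seeded at 400 cells/well in medium containing 20 nM camptothecin, exposed to pin-transferred compounds, and grown at 37 °C for at least 48 hr. Viability was read as ATP luminescence.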
TDP1 cell noCPT: qHTS for Inhibitors of human tyrosyl-DNA phosphodiesterase 1 (TDP1): qHTS in cells in absence of CPT | DT40 Tdp1-/- hTDP1 cells, no CPT, ATP luminescence, 48 h | Potency, µM (doses to about 46.2 µM), usual class: inhibitors | 420,000 compounds, 15% hits; further: nearly all actives have a fitted effect of over 55% in size
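Stably hTDP1-transfected Tdp1-null chicken DT40 cells were treated with library compounds minus camptothecin and grown for at least 48 hr at 37 °C, after which cellular ATP was quantified by luminescence.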
TDP1 block: blocks human tyrosyl-DNA phosphodiesterase 1 | 350,000 compounds, 0.28% hits | Q9NUW8 | Potency, µM (titrated, usually from 130 µM), usual class: inhibitors | recombinant TDP1, AlphaScreen DNA substrate cleavage | AID 485290; further: nearly all actives have a fitted effect of over 40% in size
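Steps: enzyme plus compound, 15 min RT; add biotin/phosphotyrosine-FITC oligonucleotide (15 nM final), react 5 min; add donor/acceptor beads (10 ug/ml final), 10 min; read AlphaScreen. Tdp1 at 1 nM final.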
Hits are given with their value; i = inactive; ? = inconclusive; nt = not tested or not shown; [ ] = another dose, or the depositor's remark. Sampled rows, rich in hits. Any-hit rate of the full collection: about 17%. Unless noted, the call rests on the fitted dose curve; in most records, active means well fitted curve in the direction sought with a large enough effect; inconclusive means small, poorly fitted or top-dose-only effect, or another doubt; inactive means no such curve, though single readings can be large; an effect the other way counts as inactive or inconclusive.

SMILES	ClpP mod	DT40 TDP1 CPT	TDP1 cell noCPT	TDP1 block
CCN(CC)CCN1C(=O)c2cccc3cc(N)cc(c23)C1=O	i	12µM	7.3µM	i
CCCN(CCC)CCCNC(=O)c1cc2c(-c3ccc(Cl)cc3)nn(C)c2s1	?	13µM	8.2µM	i
Nc1nccc(-c2cc(-c3ccc(Cl)cc3Cl)no2)n1	i	i	i	i
Clc1cccc(CSc2nnc(-c3cccnc3)n2Cc2ccco2)c1	i	?	?	i
O=C(CN1C(=O)CCc2cc(S(=O)(=O)N3CCOCC3)ccc21)NCc1ccc(F)cc1	i	i	i	i
O=C1C[C@H]2C=CCc3cccc(c32)CN1Cc1ccc(F)cc1	i	?	13µM	nt
CC(C)OCCCn1c(SCc2ccccc2C#N)nc2c(sc3ccccc32)c1=O	i	i	i	i
O=C(c1ccc2c(c1)N(Cc1ccccc1F)C(=O)c1ccccc1S2(=O)=O)N1CCN(c2ccccc2F)CC1	i	?	?	i
CCOC(=O)C1=CN(Cc2cccc(F)c2)S(=O)(=O)N(CC)C1c1ccc(C(F)(F)F)cc1 (stereo not given)	i	21µM	23µM	i
CCC1CN(C(=O)N2CCC(C(=O)NCCc3ccccc3Cl)CC2)c2cc(C)ccc2O1 (stereo not given)	i	16µM	21µM	i
CC1CN(CC(=O)Nc2ccccc2Sc2ccccc2)CC(C)O1 (stereo not given)	i	23µM	23µM	i
O=C1CCN(Cc2ccc(O)cc2)CCN1CCO	i	i	i	nt
CC(C)Cc1ccc(-c2cc3nc(NCCCn4ccnc4)ccn3n2)cc1	i	?	?	nt
O=C(CSc1ccc(-c2nc3ccccc3[nH]2)cn1)N1CCN(C(=O)c2ccco2)CC1	31.6µM	23.1µM	?	i
Cc1c(C(=O)N2CCOCC2)sc(NC(=O)c2ccc([N+](=O)[O-])cc2)c1C#N	nt	?	?	i
O=C(c1ccc(F)cc1)N1CCN(c2ccc([N+](=O)[O-])c(N3CCOCC3)c2)CC1	i	?	?	i
COc1ccc(OC)c(/C=N/NC(=O)c2cc3c(OC)cccc3[nH]2)c1	nt	i	?	nt
COc1ccc2c(CC(=O)N(C)CC3COc4ccccc4O3)coc2c1 (stereo not given)	i	?	i	i
COc1ccc(NC(=S)N2CCC(Cc3ccccc3)CC2)cc1	i	10.3µM	5.17µM	i
O=C(c1ccc(Br)cc1)N1CCC(C(=O)N2CCN(Cc3ccccc3)CC2)CC1	i	?	?	i
Nc1nonc1-c1nc2ccccc2n1CC(=O)N1CCCCC1	i	i	?	i
CC(C)(C)c1ccc(-n2nc(C#N)c(Cl)cc2=O)cc1	nt	3.66µM	2.91µM	i
CC1=C(C(=O)N(C)C)CC(CC(=O)NCc2ccco2)C(=O)N1CCC1=CCCCC1 (stereo not given)	i	i	i	nt
CC(C)(C)OC(=O)N1CCN(C(=O)c2[nH]cnc2C(=O)Nc2ccccc2F)CC1	i	i	?	nt
O=C(COc1ccc([N+](=O)[O-])cc1)N1CCC(c2nc3ccccc3s2)CC1	i	7.3µM	9.2µM	i
SMILES	ClpP mod	DT40 TDP1 CPT	TDP1 cell noCPT	TDP1 block
CCOC(=O)C1CCN(CC(=O)c2ccc(O)c(C)c2O)CC1	?	?	?	i
N#C/C(=C/c1ccc(OC(=O)c2ccc(Br)s2)cc1)c1nc2ccccc2[nH]1	nt	?	23.1µM	nt
COC(=O)c1ccc(OCC2c3cc(OC)c(OC)cc3CCN2C(=O)c2ccc(OC)cc2)cc1 (stereo not given)	i	?	?	i
CCOc1ccc(CCNC(=O)CCc2c(C)nc3c4c(C)cc(C)nc4nn3c2C)cc1	i	i	i	i
CCOC(=O)c1c[nH]n(-c2ccc(C)cc2)c1=O	nt	i	i	i
Cc1cc(-c2cccc([N+](=O)[O-])c2)nc2ccc3ccccc3c12	i	i	i	i
N=c1c(S(=O)(=O)c2ccc(Br)cc2)cc2c(=O)n3ccccc3nc2n1C1CCCCC1	i	?	?	i
CCN(CC)c1ccc2c(c1)OC(N)=C(C#N)C2c1cccnc1 (stereo not given)	i	0.0206µM	0.0366µM	i
CS(=O)(=O)c1sc(C#N)c2c1C(=O)CC(c1ccccc1)C2 (stereo not given)	i	0.52µM	0.52µM	i
Cc1ccc(-n2nc3c(c2NC(=O)C(C)(C)C)CS(=O)(=O)C3)cc1	i	i	i	i
CN1CCCCc2c1nc1c(c2N)CCCC1	25µM	i	i	i
NS(=O)(=O)c1ccc(CCNc2ccn3nc(-c4ccccc4)cc3n2)cc1	i	26µM	?	nt
COc1ccc(C)cc1S(=O)(=O)N1CCCC(C(=O)N2CCN(c3ccccc3F)CC2)C1 (stereo not given)	i	?	23µM	i
Cc1cc2ncn(S(=O)(=O)c3ccc(S(N)(=O)=O)cc3)c2cc1C	i	i	i	nt
CCCCN(CCCC)c1ccc(/C=C/c2ccnc3ccccc23)cc1	i	?	?	nt
